Measurements: PubChem BioAssay AID463173 (ICCB-Longwood Screening Facility, Harvard Medical School, 2010)
The campaign covered roughly 52,000 compounds. About 1,700 (3.3%) were called active. The sample as a whole holds a higher share of actives than the screen did. A number with no mark means an inactive call. Cut-off read from the data, not from the text of the source: active = survival mostly below about 52% (no sharp cut-off); inactive = mostly above about 56%.

The compounds below were run on Wild type (assay: growth inhibition of S. aureus wild type versus tarO mutant, primary screen, teichoic acid synthesis inhibitors, RN4220, OD600 (AID 463173)). Details: S. aureus RN4220 wild type/DeltatarO growth, OD600, 18 h, hits give low values, screened at 18.75 µg/mL (by protocol).

SMILES | survival
CCOC(=O)c1c(NC(=O)COc2cc(C)ccc2C(C)C)sc(C)c1C | 67%
CCOc1ccc(C(=O)N(C)CC2COc3ccccc3O2)cc1 (configuration not stated) | 98%
CN1CCN(CC(=O)Nc2ccc(C(=O)NCC3CCCO3)cc2)CC1 (configuration not stated) | 108%
Nc1c(C(=O)c2ccc(F)cc2)sc(Nc2ccccc2F)c1S(=O)(=O)c1ccc(Br)cc1 | 74%
Cc1nc2nc(SCC(=O)Nc3ccccc3Cl)nn2c(C)c1Cc1ccccc1 | -3% (active)
Cn1cc(-c2cc3n(n2)CCC(=O)N3CCCC(=O)Nc2ccccc2F)c2ccccc21 | 159%
CCc1ccc2occ(CC(=O)N(Cc3ccccc3)C3CCS(=O)(=O)C3)c2c1 (configuration not stated) | 77%
COc1ccc(-c2csc3ncnc(Nc4cccc(F)c4)c23)cc1 | -3% (active)
COc1ccc(-n2c(SCC(=O)c3ccccc3)nc3c([nH]c4ccccc43)c2=O)cc1 | 88%
CSc1nc(Nc2ccc(F)cc2)cc(-c2ccccc2)n1 | -2% (active)
COc1ccc(CC(=O)NCCc2csc3nc(-c4ccccc4F)nn23)cc1 | 55%
Cc1cn2c(=O)cc(COC(=O)c3cccc(NC(=O)C(C)Oc4ccccc4)c3)nc2s1 (configuration not stated) | 69%
Cc1cccc(-c2nc(CN3CCCC(C(=O)N4CCN(c5cc(Cl)ccc5C)CC4)C3)c(C)o2)c1 (configuration not stated) | 75%
CCc1cccc(NC(=O)C(Cc2ccccc2)n2cccc2)c1 (configuration not stated) | 12% (active)
CCCN(C(=O)c1cc2c(s1)-c1ccccc1OC2)c1ccc(C(C)C)cc1 | 5% (active)
CCOc1cccc(C2c3c(-c4cc(C)ccc4O)n[nH]c3C(=O)N2Cc2ccco2)c1 (configuration not stated) | 27%
CC(C)CC(=O)n1nc(-c2ccco2)nc1NCc1ccc(Cl)cc1 | 83%
COCCNC(=S)N1CCC(c2nc(-c3ccc(N(C)C)cc3)no2)CC1 | 107%
Cc1ccc(NS(=O)(=O)c2c(C(=O)N3CCC(C)CC3)c(C)n(C)c2C)cc1Cl | 131%
CCOC(=O)N1CCN(C(=O)CN(c2cccc(Cl)c2)S(=O)(=O)c2ccccc2)CC1 | 63%
CCc1ccc(CNC(=O)c2cc3c(s2)-c2ccccc2OC3)cc1 | 95%
COc1ccc(C2=C(C)C(=NCc3ccc(OC(C)C)cc3)NS2(=O)=O)cc1 | 86%
Cc1c(C(=O)Nc2cccc(C(F)(F)F)c2)sc2nc[nH]c(=O)c12 | 73%

SMILES | survival
CN(C)c1ccc(CNC(=O)CN2C(=O)CCn3nc(-c4cn(C)c5ccccc45)cc32)cc1 | 53%
CCN(CC)C(=O)CSc1nc2cc3c(cc2c(=O)n1CCCCCC(=O)NCc1ccc(OC)cc1)OCO3 | -3% (active)
Cc1cn2c(=O)cc(COC(=O)c3cccc(NC(=O)COc4ccccc4Cl)c3)nc2s1 | 124%
O=S(=O)(c1ccccc1)c1nc(-c2ccc(F)cc2)oc1N1CCCCCC1 | 19%
CC(C)CC(=O)Nc1ccc(C(=O)OCc2cc(=O)n3nc(C4CCCCC4)sc3n2)cc1 | 47%
CCn1cc(S(=O)(=O)c2cc(C)cc(C)c2)c(=O)c2cc(F)c(N3CCCCC3)cc21 | 82%
Cc1ccc(C(=O)NC2CC3CCCC(C2)N3C(=O)NC2CCCCC2)cc1 (configuration not stated) | 101%
Cc1ccc(C)c(NC(=O)C(=O)NCCc2csc3nc(-c4ccccc4C)nn23)c1 | 129%
CCc1c(C)nc2nncn2c1NCc1ccccc1 | 86%
COc1ccc(S(=O)(=O)n2nc(C)c(S(=O)(=O)N3CCCCCC3)c2C)cc1C | 55%
CC(C)NC(=O)c1nc2ccccc2s1 | 120%
Brc1ccc2nc(SCCOc3ccccc3)[nH]c2c1 | 0% (active)
Cc1ccc(C)c(NC(=O)c2nnn(CC(=O)Nc3cccc(C)c3C)c2N)c1 | 88%
Cc1ccc(C)c(NC(=O)Cn2c(=O)n(CCCS(=O)(=O)C3CCCCC3)c(=O)c3ccccc32)c1 | 119%
CCCc1cc(=O)[nH]c(Nc2ccc(O)cc2C)n1 | 110%
COC(=O)c1scc(-c2ccc(C)cc2)c1S(=O)(=O)N1CCN(c2ccccc2)CC1 | 64%
CCCSc1ncc(Cl)c(C(=O)Nc2scc(-c3ccc(C)cc3)c2C(=O)OCC)n1 | 87%
CCN(C(=O)CSc1nc2ccccc2n1CC(=O)Nc1ccc(F)cc1F)c1ccccc1 | 73%
COc1ccc(CCNC(=O)c2cc(C)nc3c2c(C)nn3-c2ccccc2)cc1OC | 76%
O=C(NCCc1ccccc1)c1cnn(-c2ccc(F)cc2)c1-n1cccc1 | 49%
Cc1ccc(NC(=O)CSc2nc3ccccc3n2CC(=O)N(C)C2CCCCC2)cc1C | 78%
Cc1ccccc1NC(=O)CC1COc2ccccc2O1 (configuration not stated) | 111%
CCOC(=O)c1ccccc1NC(=O)Cn1c(=O)n(CCC(=O)N2CCc3ccccc3C2)c(=O)c2ccccc21 | 88%

SMILES | survival
CC1CCCCN1S(=O)(=O)c1ccc(NC(=O)C2COc3ccccc3O2)cc1 (configuration not stated) | 125%
Cc1ccc(-n2nc(C)c(C(=O)NCCCN3CCN(c4cccc(Cl)c4)CC3)c2-n2cccc2)cc1 | -2% (active)
Cc1nn(C(=O)COc2ccccc2)c(C)c1Sc1ccccc1 | 94%
COc1cc(OC)c(C2Nc3c(C)cccc3-c3cc(C)nn32)cc1OC (configuration not stated) | 142%
CC1CN(C(=O)C(C)Sc2nc(-c3ccccc3)cc(C(F)(F)F)n2)CC(C)O1 (configuration not stated) | 101%
Cc1ccc(S(=O)(=O)CC(=O)N2CCN(c3nc4c(F)cccc4s3)CC2)cc1 | -6% (active)
Cc1cccc2c1-c1sc(C(=O)N(C)c3cccc(Cl)c3)cc1CO2 | 0% (active)
COc1ccc(NC(=O)c2cc3c(=O)n(Cc4cccnc4)ccc3nc2C)c(OC)c1 | 88%
COc1cc(C)cc2oc(=O)c(CC(=O)NCCc3ccc(Cl)cc3)c(C)c12 | 118%
CCOC(=O)c1c(S(=O)(=O)N2CCC(C(=O)Nc3ncccc3C)CC2)c(C)n(C)c1C | 72%
Cc1ccc(-c2nc(CCNC(=O)C(=O)Nc3c(C)cccc3C)cs2)cc1 | 0% (active)
COc1ccc(-c2nc(Cn3c(SCc4cccc(Cl)c4)nc4ccncc43)c(C)o2)cc1 | 132%
Cc1cc(C)c2oc(-c3cccc(NC(=O)c4ccc(Br)o4)c3)nc2c1 | 45%
O=C1S/C(=C\c2ccccc2)C(=O)N1CN1CCOCC1 | 125%
COc1cccc(CNS(=O)(=O)c2ccc(-c3cc(C(F)(F)F)on3)s2)c1 | 87%
CCCSCCCNC(=O)C1CCCN(C(=O)c2cnn(-c3ccccc3)c2-n2cccc2)C1 (configuration not stated) | 107%
O=C(NCCc1csc2nc(-c3ccc(F)cc3)nn12)c1ccco1 | 126%
Cc1nc(SCC(=O)Nc2nsc(-c3ccc(C(C)(C)C)cc3)n2)c2c3c(sc2n1)CCCC3 | 92%
COc1cc(NC(=O)CCc2c(C)n(C)c3cc(-c4ccccc4C)nn3c2=O)cc(OC)c1OC | 130%
CCOC(=O)c1cccc(Nc2c3c(nc4ccccc24)CCC3)c1 | 73%
Cc1ccc(CNC(=O)C2CCN(c3ncnc4c3nc3n4CCCCC3)CC2)cc1 | 85%
CN=C1SC(CC(=O)NC(N)=O)C(=O)N1C (configuration not stated) | 92%
Cc1ccccc1Cn1c2ccccc2c2cnn(CC(=O)NC3CCC(C)CC3)c(=O)c21 (configuration not stated) | 78%

SMILES | survival
CC(=O)OC(COc1ccccc1)Cn1cnc2cc(C)c(C)cc21 (configuration not stated) | 125%
Cc1ccc(C(=O)NCC(c2ccco2)S(=O)(=O)c2cccs2)cc1C (configuration not stated) | 99%
CCOc1ccccc1CNCCNC(=O)c1nonc1N | 128%
CCN1CCN(c2c(S(=O)(=O)c3ccc(OC)cc3)cnc3cc(OC)c(OC)cc23)CC1 | 77%
CC(C)(C)OC(=O)N1CCC(c2c(C(=O)N3CCN(c4ccccn4)CC3)cnn2-c2ccc(F)cc2F)CC1 | 71%
CCC(=O)C1=C(c2ccc(F)cc2)N(C(=O)CC)n2c(nnc2C2CCCCC2)S1 | 78%
CCc1ccc(-n2c(=O)c3c(C)c(C(=O)N(C)C)sc3n(Cc3cccc(C)c3)c2=O)cc1 | 80%
O=C(CCn1c(=O)c2cccn2c2cccnc21)NCc1ccccc1Br | 93%
COC(=O)CSc1nc(-c2ccc(F)cc2)cc(C(F)(F)F)n1 | 123%
CNS(=O)(=O)c1cn(CC(=O)N2CCN(c3cc(C)ccc3C)CC2)cc1S(=O)(=O)NC | 83%
COc1ccc(-c2nc(-c3ccccc3)c(-c3ccc(F)cc3)[nH]2)c(OC)c1C | 15% (active)
Cc1ccc(C)c(NC(=O)Cn2cnc3nc4c(cc3c2=O)CCCC4)c1 | 72%
CCOc1ccc(CCNC(=O)C2CCN(Cc3nc(-c4ccccc4C)oc3C)CC2)cc1OCC | 81%
CCOC(=O)c1ccc2c(c1)[C@@H]1C=CC[C@@H]1[C@H](c1cccc(OC)c1OC)N2 | 0% (active)
O=C(CCc1ccccc1)NC1CC(=O)N(c2ccccc2)C1 (configuration not stated) | 78%
CCOc1ccc(CNC(=O)CN2C(=O)CCn3nc(-c4cn(C)c5ccccc45)cc32)cc1OC | -6% (active)
COc1ccc(CCN2C(=O)c3[nH]nc(-c4ccccc4O)c3C2c2ccc(OC)cc2)cc1 (configuration not stated) | 58%
NC(=O)C1CCN(C(=O)c2ccc3c(c2)N(Cc2cccc(Cl)c2)C(=O)c2ccccc2S3(=O)=O)CC1 | 69%
COc1ccc(-c2cn3nc(N4CCCC(C(=O)Nc5ccc(Cl)cc5C)C4)sc3n2)cc1 (configuration not stated) | 77%
COc1ccc(Nc2nc(N)nc(CSc3nc4ccccc4s3)n2)cc1 | 35%
Cc1cc(C)cc(-n2c(SCC(=O)N3CCCCC3)nc3c([nH]c4ccccc43)c2=O)c1 | 78%
COc1ccc(-c2nnn3c2nc(N2CCCC(C)C2)c2ccccc23)cc1 (configuration not stated) | 0% (active)
COc1cc(NS(=O)(=O)c2cnc(N)nc2)cc(OC)c1 | 64%
